Laboratory results taken from PubChem BioAssay AID485360 (National Center for Advancing Translational Sciences (NCATS), 2010).
In all, about 230,000 compounds went through this assay and about 1,500 (0.65%) were called active. Roughly 3% stayed inconclusive and do not appear here. Many of the other results were omitted from the sample, so actives are more common in it than they were. A number with no mark means an inactive call. The call rests on the fitted dose curve; in most records, active means well fitted inhibition curve with a large enough effect; inconclusive means small, poorly fitted or top-dose-only effect; inactive means no such curve, though single readings can be large or run the other way.

Biological target: Lethal(3)malignant brain tumor-like protein 1 (Homo sapiens) (UniProt Q9Y468)
Sequence (Q9Y468 whole entry, looked up): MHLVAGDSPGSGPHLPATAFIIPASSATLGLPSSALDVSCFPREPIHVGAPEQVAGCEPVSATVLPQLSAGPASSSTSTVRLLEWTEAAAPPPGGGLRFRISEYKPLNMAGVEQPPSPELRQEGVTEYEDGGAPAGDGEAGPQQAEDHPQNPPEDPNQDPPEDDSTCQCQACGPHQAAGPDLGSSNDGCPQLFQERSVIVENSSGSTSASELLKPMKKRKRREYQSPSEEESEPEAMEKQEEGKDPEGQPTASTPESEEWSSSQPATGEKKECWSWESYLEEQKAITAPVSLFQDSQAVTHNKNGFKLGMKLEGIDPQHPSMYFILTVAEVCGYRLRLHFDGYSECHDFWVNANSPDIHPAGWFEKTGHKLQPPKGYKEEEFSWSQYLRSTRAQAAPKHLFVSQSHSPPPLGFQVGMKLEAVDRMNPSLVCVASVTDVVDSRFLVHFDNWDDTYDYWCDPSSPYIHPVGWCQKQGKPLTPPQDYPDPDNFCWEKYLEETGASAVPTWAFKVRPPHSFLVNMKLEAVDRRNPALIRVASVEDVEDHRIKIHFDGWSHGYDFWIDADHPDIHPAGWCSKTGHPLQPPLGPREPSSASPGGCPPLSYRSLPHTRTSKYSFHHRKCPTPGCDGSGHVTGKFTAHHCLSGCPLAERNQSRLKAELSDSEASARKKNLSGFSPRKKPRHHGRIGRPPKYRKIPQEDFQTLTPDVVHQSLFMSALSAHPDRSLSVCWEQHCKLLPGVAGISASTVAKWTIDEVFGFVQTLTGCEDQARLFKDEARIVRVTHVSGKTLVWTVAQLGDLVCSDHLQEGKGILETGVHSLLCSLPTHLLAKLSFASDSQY
Test: qHTS Assay for the Inhibitors of L3MBTL1; further: nearly all actives have a fitted effect of over 60% in size
Settings: AlphaScreen L3MBTL1–H3K9me1 peptide binding; series mostly up to 57.1 µM; activity, negative = inhibition: at the top concentration
Description: The histone code is comprised of many post-translational modifications that occur mainly in histone tail peptides. The identity and location of these marks are read by a variety of histone binding proteins that are emerging as important regulators of cellular differentiation and development and are increasingly being implicated in numerous disease states. Small molecule probes that disrupt the interaction between histone binding proteins and chromatin would enable a systematic chemical biology study of proteins that read the histone code and could potentially reveal new targets for drug discovery. However, no such small molecules are known. This dearth of quality molecular probes can largely be attributed to the novelty of the target class and the lack of screening assays. This proposal details the development of the first high-throughput screening assay for the discovery of inhibitors of methyl-lysine binding proteins and how it can be be used to initiate a full-scale discovery effort for antagonists of histone binding proteins. Specifically, this work focuses on an AlphaScreen(tm)-based HTS assay for Malignant Brain Tumor (MBT) domain-containing proteins, which bind to the lower methylation states of lysine residues present in histone tail peptides.
To each well, 2 uL of L3MBTL1 protein (final 50 nM) and 1 uL biotinylated histone peptide monomethylated at Lys9 [b-AHA-H3(1-15)K9me1] (final 75 nM) was added using a nanoliter dispenser. Formation of a protein-peptide complex proceeded at room temperature for 30 min. A Kalypsys pin-tool was employed to transfer 23 nL of library compound solution in DMSO to each well. Cefsulodin, found in a pilot screen of the LOPAC library to be a weak inhibitor of L3MBTL1 binding, was used as an intraplate control with a 16-point titration in duplicate. Following a 30 min incubation of the protein-peptide complex with compounds at room temperature, a mixture of 40 ug/mL each streptavidin-coated donor and nickel chelate acceptor AlphaScreen beads (final 10 ug/mL) was added in a 1 uL dispense for a final volume of 4 uL. Plates were incubated, protected from the light for 30 min at room temperature. Microplates were then be read on an EnVision multilabel plate reader using the 1,536 plate HTS AlphaScreen aperture (excitation time 80 ms, measurement time 240 ms).
On the % scale 0 is the no-effect control and ±100 the full control effect; potency means the concentration at half of the fitted maximal effect.

| SMILES | Potency | activity, negative = inhibition [%] |
| --- | --- | --- |
| Cc1ccc(-n2c(C)cc(/C=C3\C(=O)NC(=O)N(C)C3=O)c2C)cc1C | – | -20.4 |
| COC(=O)C1=C(c2ccc(C(C)=O)cc2)C[C@@H]2CC[C@H]1N2C(=O)NCCNC(C)=O | – | 3.36 |
| COC(=O)C1=C(c2ccc(F)cc2F)C[C@@H]2CC[C@H]1N2C(=O)NC1CC1 | – | 6.1 |
| Cc1cc(/C=C2/C(=O)NC(=O)N(Cc3ccco3)C2=O)c(C)n1-c1ccc(C(=O)O)cc1 | 15.8 µM (active) | – |
| Cc1nc2ccccc2c(=O)n1-c1ccc(Cl)cc1Cl | – | 4.09 |
| O=C(OCC1O[C@@H](OC(=O)c2cc(O)c(O)c(O)c2)[C@@H](OC(=O)c2cc(O)c(O)c(O)c2)[C@@H](OC(=O)c2cc(O)c(O)c(O)c2)[C@@H]1OC(=O)c1cc(O)c(O)c(O)c1)c1cc(O)c(O)c(O)c1 (stereo not given in full) | 0.178 µM (active) | – |
| Cc1cccc(N2C(=O)NC(=O)/C(=C\c3cnn(-c4ccccc4)c3)C2=O)c1 | – | -3.83 |
| Cc1ccccc1N1C(=O)NC(=O)/C(=C\c2cc(C)n(C)c2C)C1=O | – | -4.84 |
| COc1cccc(N2C(=O)NC(=O)/C(=C\c3ccc([N+](=O)[O-])s3)C2=O)c1 | 20 µM (active) | – |
| O=C(c1ccccc1[N+](=O)[O-])N1CCC2(CC1)OCCO2 | – | 4.07 |
| COC(=O)C1=C(c2ccc(Cl)c(C(F)(F)F)c2)C[C@@H]2CC[C@H]1N2C(=O)NC1CC1 | – | 0.885 |
| COC(=O)[C@@H]1C(OC(=O)c2ccccc2)CC2CCC1N2C (stereo not given in full) | – | -1.9 |
| Cc1ccnc(-n2c(C)cc(/C=C3\C(=O)NC(=S)N(C)C3=O)c2C)c1 | – | -11.1 |
| COC(=O)C1=C(c2ccc(F)cc2OCc2ccccc2)C[C@@H]2CC[C@H]1N2C(=O)NCc1ccc(OC)c(OC)c1 | – | -18.1 |
| O=c1[nH]c(O)c(C=Nc2cc(F)cc(F)c2)c(=O)[nH]1 | – | 2.62 |
| CCN(CC)c1ccc([N+](=O)[O-])c2cccnc12 | 10 µM (active) | – |
| COCCNC(=O)CN1C2CCC1CC(O)(c1cccnc1)C2 (stereo not given) | – | -0.317 |
| COC(=O)C1=C(c2ccc3ccccc3c2)C[C@@H]2CC[C@H]1N2C(=O)NCCO | – | 11.1 |
| Oc1ccc2c3c1OC1[C@H](O)CC[C@@]4(O)[C@@H](C2)N(CC2CC2)CC[C@]314 (stereo not given in full) | inactive | – |
| Cc1c(C(=O)O)cccc1-n1c(C)cc(/C=C2\C(=O)NC(=O)N(c3ccc4c(c3)OCO4)C2=O)c1C | 14.1 µM (active) | – |
| O=C1NC(=O)N(c2ccccc2)C(=O)/C1=C/c1ccc([N+](=O)[O-])s1 | 17.8 µM (active) | – |
| Cc1c(Oc2cc(NN3CCCCC3)c([N+](=O)[O-])cc2[N+](=O)[O-])cccc1[N+](=O)[O-] | – | 33 |
| CCN(CC)C(=O)Oc1ccc(NC(=O)N2CCOCC2)cc1 | – | -2.49 |
| Cn1cc(C(=O)OCC(=O)N2CCCC2)c2ccccc21 | – | 6.7 |
| CN(C)CCN(CC1CCCN(Cc2ccccc2F)C1)C(=O)Cc1ccc(F)c(F)c1 (stereo not given) | – | -3.82 |
| C[C@]12CCC3C(CC[C@H]4C[C@@H](O)CC[C@]34C)C1C[C@@H](O)[C@H]2O (stereo not given in full) | – | 2.44 |
| O=C(NC(=S)N1C[C@H]2C[C@H](C1)c1cccc(=O)n1C2)c1ccc(F)cc1 | – | 4.52 |
| O=C1NC(=O)N(c2ccc(F)cc2)C(=O)/C1=C/c1ccc2c(c1)CCCN2Cc1ccccc1 | – | -2.39 |
| CN(C)C(=O)Oc1ccc(NC(=O)N2CCOCC2)cc1 | – | 7.02 |
| COc1ccc(-c2nn(CCC#N)cc2C(=O)Nc2ccc(C(C)=O)cc2)cc1 | – | -7.02 |
